Measured values from PubChem BioAssay (NCATS).
“And” between values parts separate entries of the source, which are not always exact repeats. Equal entries are not always repeated. Records with an inconclusive call do not appear. Where a call stands in place of a potency, no number is given. A number with no mark means an inactive call. The source made the active and inactive calls. Unless noted, calls follow the shape of the dose curve; as a rule, active = well fitted curve in the direction sought with a large enough effect; inconclusive = small, poorly fitted or top-dose-only effect, or another doubt; inactive = no such curve, though single readings can be large; an effect the other way counts as inactive or inconclusive.

How the values were obtained:
[1] = target: Cellular tumor antigen p53 (Homo sapiens) (UniProt P04637); test: Primary qHTS for small molecule compounds that upregulate eGFP-tagged delta133p53alpha (in N-terminal) cells. (AID 2060322); details: NCI-H358 eGFP-delta133p53alpha fluorescence, 24 h; activation: active compounds read high; also: nearly all actives have a fitted effect of over 75% in size; also: potency is read from the fitted curve at half-maximal effect;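 as to activation: cells pre-induced with doxycycline then dosed without doxycycline; series mostly up to about 56 µM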
Outline: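 NCI-H358 cells pre-induced 24 h with 10 ng/ml doxycycline for eGFP-delta133p53alpha, plated dox-free and exposed 24 h at 37C to titrated compounds. Fixed, Hoechst-stained; gated GFP peak intensity by laser scanning cytometry, normalized to DMSO (0%) and 57.5 uM 5-azacytidine (100%).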

[2] = target: Cellular tumor antigen p53 (Homo sapiens) (UniProt P04637); test: Primary qHTS for small molecule compounds that upregulate eGFP-tagged delta133p53alpha (in C-terminal) cells. (AID 2060324); also: potency is read from the fitted curve at half-maximal effect
Outline: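 Readout: filtered GFP peak intensity of gated cells (laser scanning cytometer), normalized plate-wise to intraplate controls, DMSO wells = 0% activity. Cells: NCI-H358 D133p53a-eGFP, dox 100 ng/ml 24 h beforehand, then compound 24 h, 37 °C.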

[3] = target: Aldehyde dehydrogenase, mitochondrial (Homo sapiens) (UniProt P05091); test: qHTS for Inhibitors of the Aldehyde Dehydrogenase Family (ALDH2) Validation screens (AID 2061302; active = well fitted inhibition curve with a large enough effect; title and protocol of this record describe different tests; also: potency is read from the fitted curve at half-maximal effect)
[4] = target: Aldehyde dehydrogenase, mitochondrial (Homo sapiens) (UniProt P05091); test: qHTS for Inhibitors of the Aldehyde Dehydrogenase Family (ALDH2) Primary screen (AID 2061308); also: nearly all actives have a fitted effect of over 55% in size
[5] = target: Retinaldehyde dehydrogenase 3 (Homo sapiens) (UniProt P47895); test: qHTS for Inhibitors of the Aldehyde Dehydrogenase Family (ALDH1A3) Validation screen (AID 2061312); also: nearly all actives have a fitted effect of over 45% in size
[6] = target: Retinaldehyde dehydrogenase 3 (Homo sapiens) (UniProt P47895); test: qHTS for Inhibitors of the Aldehyde Dehydrogenase Family (ALDH1A3) Primary screen (AID 2061315)

Sequence of Cellular tumor antigen p53 (Homo sapiens) (P04637 whole entry, looked up): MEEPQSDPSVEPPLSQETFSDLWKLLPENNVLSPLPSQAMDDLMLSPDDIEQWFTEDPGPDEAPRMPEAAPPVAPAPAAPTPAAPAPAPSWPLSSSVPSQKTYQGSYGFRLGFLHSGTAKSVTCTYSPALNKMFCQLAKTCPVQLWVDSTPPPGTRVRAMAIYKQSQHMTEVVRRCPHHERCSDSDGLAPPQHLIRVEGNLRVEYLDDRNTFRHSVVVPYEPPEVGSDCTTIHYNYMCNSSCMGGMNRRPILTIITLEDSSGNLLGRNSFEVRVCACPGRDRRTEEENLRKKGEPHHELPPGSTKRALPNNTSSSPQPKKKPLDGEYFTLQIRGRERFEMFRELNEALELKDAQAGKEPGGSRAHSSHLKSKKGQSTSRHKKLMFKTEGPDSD

Compound | activation [1] | Potency [2] | Potency [3] | Potency [4] | Potency [5] | Potency [6] | Potency [1]
COc1ccccc1N1CCN(CCCNc2cc(=O)n(C)c(=O)n2C)CC1 | 16.7% and -11.6% and 14.7% | inactive | inactive | inactive | inactive | inactive | 
CC(=O)OCC1=C(C(=O)O)N2C(=O)[C@@H](NC(=O)Cc3cccs3)[C@H]2SC1 | 27.7% and 1.09% | inactive | inactive |  | inactive |  | 
CCOC(=O)C12CC1/C(=N/O)c1ccccc1O2 (stereo not given) | -19.2% | inactive | inactive |  | inactive |  | 
Nc1c2c(nc3ccccc13)CCCC2O (stereo not given) | 7.34% and -16.8% | inactive | inactive |  | inactive |  | 
CC(C)(C)[C@]1(O)CCN2C[C@H]3c4ccccc4CCc4cccc(c43)[C@@H]2C1 | -52.3% and -59.2% | inactive | inactive |  | inactive |  | 
Nc1nc2[nH]c(=O)cnc2c(=O)[nH]1 | -25.1% | inactive | inactive |  | inactive |  | 
O=C1C2C=CC=CC2=NC(=S)N1CCN1CCC(=C(c2ccc(F)cc2)c2ccc(F)cc2)CC1 (stereo not given) | -39.4% | inactive | inactive |  | inactive |  | 
CC(C(=O)O)c1ccc(CC2CCCC2=O)cc1 (stereo not given) | -10% and 11.7% | inactive | inactive |  | inactive |  | 
O=C1NC(=O)[C@@]2(CCOc3ccc(F)cc32)N1 | -3.95% and 3.53% | inactive | inactive |  | inactive |  | 
CC1=NS(=O)(=O)c2cc(Cl)ccc2N1 | 19.8% and -34.3% | inactive | inactive |  | inactive |  | 
CC(CCc1ccc(O)cc1)NCCc1ccc(O)c(O)c1 (stereo not given) | 23.7% and -15.1% and -3.75% | inactive | inactive |  | inactive |  | 
CCCN(CCC)CCc1cccc2c1CC(=O)N2 | 6.69% and 9.01% | inactive | inactive |  | inactive |  | 
NCCSSCCN | 43.3% | inactive | inactive |  | inactive |  | 
CC(=O)SCC[N+](C)(C)C | -8.68% | inactive | inactive |  | inactive |  | 
Nc1nc(SCc2ccc([N+](=O)[O-])cc2)c2ncn([C@@H]3O[C@H](CO)[C@@H](O)[C@H]3O)c2n1 | -3.28% | inactive | inactive |  | inactive |  | 
COc1ccc2c(c1)c(CC(=O)O)c(C)n2C(=O)c1ccccc1 | -16.8% | inactive | inactive |  | inactive |  | 
Oc1cc(O)c2c(c1)O[C@H](c1ccc(O)c(O)c1)[C@@H](O)C2 | -7.14% | inactive | inactive |  | inactive |  | 
Cn1c(=O)c2[nH]c(C3CCCC3)nc2n(C)c1=O | 3.95% | inactive | inactive |  | inactive |  | 
CN(C)CCCN1c2ccccc2Sc2ccccc21 | 2.51% and 16.3% | inactive | inactive |  | inactive |  | 
COc1ccc(/C=C2\COc3ccc(C)cc3C2=O)cc1O | -71.5% | 13.5 µM (active) | inactive |  | inactive |  | 
Cc1ccc(S(=O)(=O)/C=C/C#N)cc1 |  | 30.1 µM (active) | 0.398 µM (active) |  | inactive |  | 30.1 µM (active)
C[C@@H](CN1CCC(Cc2ccccc2)CC1)[C@@H](O)c1ccc(O)cc1 | -9.23% | inactive | inactive |  | inactive |  | 
Nc1ccc(S(=O)(=O)Nc2ccnn2-c2ccccc2)cc1 | 12.6% and 48.1% and -20.4% | inactive | inactive |  | inactive |  | 
CN(CC[C@@H](Oc1ccc(C(F)(F)F)cc1)c1ccccc1)CC(=O)O | 2.22% | inactive | inactive |  | inactive |  | 
COc1ccccc1N1CCN(CCCCNC(=O)c2ccc3ccccc3c2)CC1 | -23% | inactive | inactive |  | inactive |  | 
CC(C)[C@@H]1CC[C@@H](C)C[C@@H]1P(=O)(c1ccccc1)c1ccccc1 | -3.04% | inactive | inactive |  | inactive |  | 
CNC(=O)[C@H]1O[C@@H](n2cnc3c(NCc4cccc(I)c4)ncnc32)[C@H](O)[C@@H]1O | -36.7% | inactive | inactive |  | inactive |  | 
